Bioassay records (PubChem BioAssay)
Only a selection was taken, and hits are over-represented in it overall.
Tb PYK inh – qHTS of Trypanosoma Brucei Inhibitors; pyruvate kinase (Trypanosoma brucei), Q57TT1; TbPYK enzyme, Kinase-Glo Plus ATP luminescence, 45 min; Potency, µM (doses to about 76.8 µM), for the others: at the top dose activity, negative = inhibition, most hits filed as inhibitors; hit rate 0.12% among 410,000; AID 624173, 2012; also: potency is read from the fitted curve at half-maximal effect; % is scaled to controls: 0 for no effect and ±100 for the full control effect; nearly all actives have a fitted effect of over 50% in size
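Glycolytic pyruvate kinase of T. brucei was incubated with substrate, test compound and 130 uM ADP for 45 minutes at room temperature. Luminescent Kinase-Glo Plus signal was measured after 10 minutes.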
FBPA Giardia inh – qHTS Assay for Inhibitors of Fructose-1,6-bisphosphate Aldolase from Giardia Lamblia | A8B2U2 | purified Giardia FBPA | Potency, µM (highest dose often 59.6 µM), inactives show top-dose activity, negative = inhibition, actives largely listed as inhibitors | hit rate 0.71% among 290,000 | AID 2451, 2010; also: potency is read from the fitted curve at half-maximal effect; % is scaled to controls: 0 for no effect and ±100 for the full control effect; nearly all actives have a fitted effect of over 55% in size
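Giardia FBPA (40 nM reagent) was preincubated 10 min at RT with compound (up to 57.5 uM final), then substrate plus GAPDH/TPI/NAD/arsenate coupling system with diaphorase/resazurin was added; resorufin fluorescence (525/598 nm) was read after 20 min.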
Sm TGR inh – qHTS Assay for the Inhibitors of Schistosoma Mansoni Peroxiredoxins; Potency, µM (series often up to 114 µM), without a hit: at the highest dose activity change, negative = inhibition, most hits filed as inhibitors; purified TGR, DTNB reduction, TNB absorbance 405 nm; hit rate 3% among 360,000; Schistosoma mansoni thioredoxin glutathione reductase (TGR), Q962Y6; AID 485364, 2010; also: potency is read from the fitted curve at half-maximal effect; % is scaled to controls: 0 for no effect and ±100 for the full control effect; nearly all actives have a fitted effect of over 60% in size
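Kinetic colorimetric format: TGR-catalysed, NADPH-driven DTNB reduction monitored via TNB absorbance. Enzyme dispensed at 20 nM; compound exposure 15 min at room temperature before reaction start.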
CHX counter – Cycloheximide Counterscreen for Small Molecule Inhibitors of Shiga Toxin | AID 2314, 2010 | hit rate 12% among 300,000 | max response, % | cell reporter, cycloheximide protein synthesis inhibition counterscreen; in the data active = max response mostly above about 13%, no sharp cut-off; inactive = mostly below about 14%; also: read at 38.3 µM for the half of the compounds with a filed dose; 0% is about no effect
Shiga toxin inh – A qHTS for Small Molecule Inhibitors of Shiga Toxin. hit rate 9.2% among 290,000. Vero cells, Shiga toxin protein synthesis inhibition reporter. AID 2315, 2010. inhibition, % at 38.7 µM; in the data active = inhibition mostly above about 28%, no sharp cut-off; inactive = mostly below about 43%; also: 0% is about no effect
LmPK inh – qHTS Assay for Inhibitors of Leishmania Mexicana Pyruvate Kinase (LmPK) | purified LmPK, Kinase-Glo ATP luminescence, 1 h | hit rate 0.37% among 290,000 | Potency, µM (highest dose often 57.5 µM), without a hit: top-dose activity change, negative = inhibition, actives largely listed as inhibitors | AID 1721, 2009 | Q27686; also: potency is read from the fitted curve at half-maximal effect; % is scaled to controls: 0 for no effect and ±100 for the full control effect
Target sequence (Q27686 whole entry, looked up): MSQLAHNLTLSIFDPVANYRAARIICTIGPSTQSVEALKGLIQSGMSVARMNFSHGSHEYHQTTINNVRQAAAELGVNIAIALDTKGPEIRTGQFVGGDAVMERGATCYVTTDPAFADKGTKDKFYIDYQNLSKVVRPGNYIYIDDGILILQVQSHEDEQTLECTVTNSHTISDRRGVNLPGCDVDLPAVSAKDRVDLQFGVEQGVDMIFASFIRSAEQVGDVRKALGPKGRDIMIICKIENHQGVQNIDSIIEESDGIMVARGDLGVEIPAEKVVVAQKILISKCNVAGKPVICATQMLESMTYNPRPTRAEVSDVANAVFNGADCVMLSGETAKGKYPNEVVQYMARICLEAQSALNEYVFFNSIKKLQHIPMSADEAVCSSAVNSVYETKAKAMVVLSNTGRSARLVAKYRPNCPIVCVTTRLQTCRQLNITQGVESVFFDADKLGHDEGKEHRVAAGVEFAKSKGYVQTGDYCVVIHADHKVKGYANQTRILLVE
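Purified LmPK (0.1 nM) with 0.5 mM PEP and 0.1 mM ADP in imidazole buffer pH 7.2 with MgCl2/KCl, 1 h at room temperature. ATP formed was read by luciferase luminescence and normalized to no-enzyme and uninhibited controls.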
Starred values were filed as active, the others as inactive; [ ] = dose if it differs, or a comment. Unless noted, calls follow the shape of the dose curve; as a rule, active = well fitted curve in the direction sought with a large enough effect; inconclusive = small, poorly fitted or top-dose-only effect, or another doubt; inactive = no such curve, though single readings can be large; an effect the other way counts as inactive or inconclusive.

How did Cc1ccc(N2C(=O)CC(N3CCN(C)CC3)C2=O)cc1 (centres undefined) do in these assays?
FBPA Giardia inh: 2.9%; Sm TGR inh: -18.3%; CHX counter: -3.5; Shiga toxin inh: 3.6; LmPK inh: 5.2%

How did COc1ccc(-c2coc3cc(OC)ccc3c2=O)cc1 do in these assays?
Tb PYK inh: 1.2%

What do the screens show for `Cc1ccc(NC(=O)c2sc3nc(-c4cccs4)ccc3c2N)cc1F`?
Tb PYK inh: -5.5%; Sm TGR inh: -2.6%

How did CC(=O)Nc1ccc(C2(c3ccc(NC(C)=O)cc3)C(=O)Nc3ccccc32)cc1 do in these assays?
Tb PYK inh: -0.4%; FBPA Giardia inh: 7.0%; Sm TGR inh: 8.7%; CHX counter: 4.4; Shiga toxin inh: 13.3; LmPK inh: 6.6%

What do the screens show for `O=C(Nc1cc(Cl)ccc1N1CCOCC1)c1ccncc1`?
Tb PYK inh: 1.4%

Results for CC1(C(=O)NS(=O)(=O)c2cccc(Cl)c2)CCN1C(=O)C1(c2ccc(Cl)cc2)CCC1 (centres undefined) ?
Tb PYK inh: 3.7%

Results for O=C(Nc1ccc(Cl)cc1)N1CC2CC(C1)c1cccc(=O)n1C2 (centres undefined) ?
Tb PYK inh: 1.0%; Sm TGR inh: 0.5%; CHX counter: 28.0*; Shiga toxin inh: 33.1; LmPK inh: -1.0%

What do the screens show for `N#Cc1c(N)nc(SCc2ccccc2)c(C#N)c1-c1ccco1`?
Tb PYK inh: -9.4%; FBPA Giardia inh: -11.9%; Sm TGR inh: 50.1µM*; CHX counter: 15.3*; Shiga toxin inh: 5.8; LmPK inh: -0.3%

Results for Cc1ccc(S(=O)(=O)N2CCCNCC2)cc1 ?
Tb PYK inh: -9.7%; FBPA Giardia inh: 2.4%; Sm TGR inh: 15.8µM*; CHX counter: 4.0; Shiga toxin inh: 7.7; LmPK inh: -3.2%

How did O=C(N/N=C/c1cnc2ccccc2n1)c1cccc(F)c1 do in these assays?
Tb PYK inh: 5.8%; FBPA Giardia inh: -3.0%; Sm TGR inh: 1.0%; CHX counter: 27.1*; Shiga toxin inh: active; LmPK inh: 0.3%

What do the screens show for `O=C(O)c1ccc(/C=C(\c2nc3ccccc3[nH]2)c2nc3ccccc3s2)cc1`?
Tb PYK inh: 3.2%; FBPA Giardia inh: inconclusive; Sm TGR inh: inconclusive; CHX counter: 29.7*; Shiga toxin inh: 39.8*; LmPK inh: 0.1%

What do the screens show for `CCOc1cc(C#N)ccc1OCC(=O)N1CCN(C(=O)c2cccs2)CC1`?
Tb PYK inh: -4.3%; Sm TGR inh: -15.8%

How did O=C(NCCC1=CCCCC1)c1cc2ccccc2oc1=O do in these assays?
Tb PYK inh: -2.7%; FBPA Giardia inh: 9.2%; Sm TGR inh: -5.6%; CHX counter: 18.9*; Shiga toxin inh: 67.2*; LmPK inh: 3.8%

What do the screens show for `CCCCc1cc(=O)oc2cc(C)cc(OCC(=O)Nc3ccccn3)c12`?
Tb PYK inh: -9.3%; FBPA Giardia inh: 13.5%; Sm TGR inh: -0.6%; CHX counter: 21.1*; Shiga toxin inh: 60.8*; LmPK inh: -19.0%

Results for Cc1ccc(OCc2occc2C(=O)O)cc1 ?
Tb PYK inh: 0.4%

How did Cc1ccc(N=Nc2[nH]c3ccccc3c2O)cc1 do in these assays?
Tb PYK inh: -27.9%; FBPA Giardia inh: 0.9%; Sm TGR inh: -29.4%; CHX counter: 68.5*; Shiga toxin inh: 152.2*; LmPK inh: 1.4%

Results for Cc1cc(C)cc(C(=O)Nc2nc3ccccc3[nH]2)c1 ?
Tb PYK inh: 3.2%; FBPA Giardia inh: -4.7%; Sm TGR inh: 1.2%; CHX counter: 35.3*; Shiga toxin inh: 120.6*; LmPK inh: -1.5%

How did Nc1nc(N)c2ncn(C3C=CC(CO)C3)c2n1 (centres undefined) do in these assays?
Tb PYK inh: 4.1%

What do the screens show for `Cc1ccc(S(=O)(=O)Cn2nnnc2C(C(C)C)N2CCC(C(N)=O)CC2)cc1` (centres undefined)?
Tb PYK inh: 1.2%; FBPA Giardia inh: -2.8%; Sm TGR inh: 137.8%; CHX counter: -4.5; Shiga toxin inh: 7.3; LmPK inh: -3.4%

How did COc1cc(Cl)ccc1OCc1cc(C(=O)N2C[C@@H]3CCC[C@H]2C3)no1 do in these assays?
Tb PYK inh: 1.8%; Sm TGR inh: inconclusive; CHX counter: 60.1*; Shiga toxin inh: 144.8*; LmPK inh: -12.5%

How did COc1ccc(C(=O)N2CCC(c3ccncc3)CC2)cc1OC do in these assays?
Tb PYK inh: 4.4%; Sm TGR inh: -2.5%

Results for Cc1cc(C)n(-c2nc(NCC3CCCO3)c3c4c(sc3n2)COC(C)(C)C4)n1 (centres undefined) ?
Tb PYK inh: -9.6%; FBPA Giardia inh: 0.4%; Sm TGR inh: -6.0%; CHX counter: 27.5*; Shiga toxin inh: 46.1; LmPK inh: -0.6%

Results for O=C(CSc1nnnn1-c1ccccc1)Nc1nsc(-c2ccccc2)n1 ?
Tb PYK inh: -21.1%; FBPA Giardia inh: 4.4%; Sm TGR inh: -7.3%; CHX counter: -2.5; Shiga toxin inh: -8.6; LmPK inh: 0.7%

How did Cc1ccc(C)c(NC(=O)CSc2nccn2-c2cccc(C)c2C)c1 do in these assays?
Tb PYK inh: -12.4%; Sm TGR inh: 7.9%

Results for CCC1CCCCN1S(=O)(=O)c1cc(C(=O)Nc2ccc(C)c(F)c2)ccc1F (centres undefined) ?
Tb PYK inh: -5.7%; Sm TGR inh: 6.8%

What do the screens show for `CC(C)CCOc1ccc(C(=O)Nc2sc3c(c2C#N)CCCCC3)cc1`?
Tb PYK inh: -5.5%; Sm TGR inh: 0.0%

Results for C/C(=N\O)c1ccc(N2C(=O)C3CC=C(Cl)CC3C2=O)cc1 (centres undefined) ?
Tb PYK inh: 2.8%; FBPA Giardia inh: 1.6%; Sm TGR inh: 0.1%; CHX counter: 36.6*; Shiga toxin inh: 80.3*; LmPK inh: -1.0%

Results for N#Cc1ccccc1OCC(=O)Nc1ccc2c(c1)OCCCO2 ?
Tb PYK inh: -1.8%; FBPA Giardia inh: -2.5%; Sm TGR inh: 10.3%; CHX counter: 49.8*; Shiga toxin inh: 77.3*; LmPK inh: -2.9%

How did Cn1nc(-c2ccccc2F)c2cc(C(=O)NCCc3ccc(Cl)cc3)sc21 do in these assays?
Tb PYK inh: -10.1%; Sm TGR inh: -5.0%

Results for Cc1ccccc1C(=O)NCCOc1ccccc1Cl ?
Tb PYK inh: 0.4%; FBPA Giardia inh: -0.5%; Sm TGR inh: -6.9%; CHX counter: 36.2*; LmPK inh: -2.3%

What do the screens show for `O=C(O)[C@@H]1CCCNC1`?
FBPA Giardia inh: -1.5%[21.7 µM]
